This is part of a sample that, as a whole, favours compounds with a hit. Of some 79,000 tested, about 15% had one in any assay. No stated cut-off is given here; in the data, active means growth inhibition above about 70%; inactive means the rest.
How the values were obtained:
[1] = NCI Yeast Anticancer Drug Screen. Data for the rad50 strain (AID 155);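 further: 0% = growth of vehicle-only cultures of the same strain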; conditions: S. cerevisiae rad50 strain growth inhibition; at 50.0 µM; hits give high values
Outline: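 Readout: growth inhibition relative to vehicle-treated cultures. Compound exposure was carried out in a genetically defined yeast strain deficient in DNA damage repair.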

[2] = NCI Yeast Anticancer Drug Screen. Data for the mec2-1 strain (AID 157); conditions: S. cerevisiae mec2-1 strain, at 50.0 µM, hits give high values
Outline: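 Readout is yeast growth inhibition, normalised to vehicle-treated controls, in the mec2-1 strain exposed to compound.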

[3] = NCI Yeast Anticancer Drug Screen. Data for the sgs1 mgt1 strain (AID 161);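 further: 0% = growth of cultures given vehicle only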; conditions: S. cerevisiae sgs1 mgt1 strain, at 50.0 µM, hits give high values
Outline: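 Percent growth inhibition was derived by comparing compound-exposed mutant yeast with vehicle-exposed cultures. The strain carries alterations in DNA damage repair.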

[4] = NCI Yeast Anticancer Drug Screen. Data for the cln2 rad14 strain (AID 165);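 further: 0% = growth equal to vehicle treated cultures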; conditions: S. cerevisiae cln2 rad14 strain, at 50.0 µM, hits give high values
Outline: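 Relative to vehicle controls, growth inhibition of compound-treated cln2 rad14 yeast was recorded.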

[5] = NCI Yeast Anticancer Drug Screen. Data for the bub3 strain (AID 167); conditions: S. cerevisiae bub3 mutant strain, at 50.0 µM, hits give high values
Outline: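 Readout: yeast growth inhibition, expressed relative to vehicle-only wells. The test organism is a mutant strain from a panel with lesions in DNA repair or checkpoint genes.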

[6] = NCI Yeast Anticancer Drug Screen. Data for the mlh1 rad18 strain (AID 175); conditions: S. cerevisiae mlh1 rad18 strain growth inhibition; at 50.0 µM; hits give high values
Outline: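 Test agents were incubated with a yeast strain of defined genotype (DNA damage repair defect). Inhibition of growth was derived by comparison with vehicle-exposed cultures.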

Measured: growth inhibition

CC(=O)Oc1ccc(OC(C)=O)c2cc3c(cc12)C(=O)C(C)=C(C)C3=O
inactive: [1] 0.4% | [2] 2.35% | [3] 1.1% | [4] -7.05% | [5] 3.35% | [6] 4.85%

CCCCOC(=O)CCCCCCCCC(=O)OCCCC
inactive: [1] 23.6% | [2] -9% | [3] 2.05% | [4] -14.1% | [5] 0.2% | [6] 28.4%

CC(C)(C)c1ccc(C(=O)O)c(O)c1.CC(C)(C)c1ccc(C(=O)O)c(O)c1.[Cu]
inactive: [1] 24.6% | [2] 15.1% | [3] 43.4% | [4] 47.6% | [5] 2.75% | [6] 37.1%

COc1ccc(S(=O)(=O)O)cc1NS(=O)(=O)c1ccc(C)cc1
inactive: [1] -1.05% | [2] 18.9% | [3] 15.9% | [4] -12.2% | [5] 0.05% | [6] -2.1%

O=[N+]([O-])c1cc(F)cc(F)c1Nc1ccccc1
inactive: [1] 2.85% | [2] -11.4% | [3] 2.2% | [4] 3.1% | [5] 0.5% | [6] 17.6%

Nc1ccc(O)c(N)c1
inactive: [1] 35.1% | [2] 23.5% | [3] 26.6% | [4] 13.9% | [5] -8% | [6] 31.4%

COc1ccc(/C=C2\CCC(Cc3ccccc3)(CN(C)C)C2=O)cc1 (stereo unspecified)
inactive: [1] 19.6% | [2] -15.3% | [3] 25.3% | [4] 3.7% | [5] -11.8% | [6] -72.4%

O=C1c2ccccc2-c2ccc(I)cc21
inactive: [1] 5.15% | [2] -1.7% | [3] 2.25% | [4] -17.6% | [5] 8.45% | [6] 26.2%

O=c1c(-c2ccccc2)c(O)on1/C=C1/C=CC=N1
inactive: [1] -8.6% | [2] -25.2% | [3] 3.5% | [4] 3.8% | [5] 7.2% | [6] 1.5%

CCCCNc1nc2nc[nH]c2c(=O)[nH]1
inactive: [1] -5.45% | [2] -6.3% | [3] -13.2% | [4] -2.25% | [5] -29.1% | [6] -48%

COc1cc2c(cc1C)C1=C(C)C(=O)OC1[C@@H](O)[C@@H]2C (stereo partly specified)
inactive: [1] 16.9% | [2] 11.6% | [3] 18.4% | [4] 3.45% | [5] 18.9% | [6] 18.8%

CC1(C(=O)O)CCCC2(C)C3=CC(=O)CCC3=CCC12 (stereo unspecified)
inactive: [1] -3.7% | [2] 18.1% | [3] 8.7% | [4] 2.95% | [5] 24.7% | [6] 4.5%

Cc1cc(C(=O)O)c2cc(Br)ccc2n1
inactive: [1] 4.2% | [2] 12.3% | [3] 15.2% | [4] 17.3% | [5] 11.2% | [6] -4.5%

COc1ccc(-c2nc(N)nc3c2CN(CCC(=O)O)C3=O)cc1
inactive: [1] 0.9% | [2] -18.2% | [3] 12% | [4] -8.6% | [5] 7.45% | [6] 3.9%

O=C(O)CNCc1ccccc1
inactive: [1] 2.85% | [2] 22.5% | [3] 14.6% | [4] -4.45% | [5] 16.4% | [6] -15.3%

CCCCCCCCCC1CC(=O)OC23CCCC(=O)C12O3 (stereo unspecified)
inactive: [1] -10.8% | [2] -32% | [3] 9.2% | [4] 15.8% | [5] -8% | [6] -17.6%

COc1cc(Nc2nc3cc(C(F)(F)F)ccc3nc2-c2ccccc2)cc(OC)c1OC
inactive: [1] 15.4% | [2] -4.8% | [3] -26.4% | [4] -11.8% | [5] -10.4% | [6] -23.9%

C=CCN(CC=C)C(=O)C(=C)C
inactive: [1] 3.3% | [2] -0.05% | [3] -5.5% | [4] 2.6% | [5] 3.7% | [6] -4.1%

CSCCCCCSC
inactive: [1] 0.6% | [2] -27.1% | [3] -25.3% | [4] 0.45% | [5] -3.75% | [6] 0.55%

Cc1ccc(N=C(C(=O)c2ccccc2)C(Nc2ccc(C)cc2)C(=O)c2ccccc2)cc1 (stereo unspecified)
inactive: [1] 23.8% | [2] 3.25% | [3] 17.8% | [4] 20.8% | [5] -3.7% | [6] 10.7%

Cc1c(C)c(O)c(SC(CC(=O)O)C(=O)O)c(C)c1O (stereo unspecified)
inactive: [1] 14.8% | [2] 37.8% | [3] 41.1% | [4] 1.65% | [5] 21.7% | [6] 44.1%

CCOC(=O)C/C(C(=O)O)=C(\C)c1ccc2ccccc2c1
inactive: [1] -10.4% | [2] 18.1% | [3] 20.9% | [4] 1.15% | [5] -2.25% | [6] -0.85%

CCOC(=O)c1cnc(SCc2ccccc2)[nH]c1=O
inactive: [1] -6.1% | [2] -9.8% | [3] -17.7% | [4] -3.7% | [5] -16.6% | [6] -13.3%

COC(=O)C1[C@@H](C(=O)OC)C12C=Cc1ccccc1C=C2 (stereo partly specified)
inactive: [1] -33.2% | [2] -47% | [3] -50.2% | [4] 1.05% | [5] -28.6% | [6] -25.4%

CCOC(=O)CS(=O)(=O)CS(=O)(=O)CC(=O)OCC
inactive: [1] 10% | [2] 8.35% | [3] 7.85% | [4] 5.55% | [5] 9.95% | [6] 7.25%

S=C(NCc1cccc2ccccc12)Nc1ccccc1
inactive: [1] -9.3% | [2] 7.8% | [3] 39% | [4] -27.5% | [5] 8.8% | [6] 20.9%

CCSC(N)=Nc1ccccc1 (tested in a mixture with another compound)
inactive: [1] 13.2% | [2] 9.5% | [3] 21.8% | [4] 13.3% | [5] 12.1% | [6] 18.1%

CC1(C)OC2CC(=O)OCC23C1CC(=O)C1(C)C3CCC2(C)C(c3ccoc3)OC(=O)C3OC321 (stereo unspecified)
inactive: [1] -7.65% | [2] 1.4% | [3] -0.55% | [4] 10.1% | [5] 8.7% | [6] 18.5%

CCN(CC)Cc1cc(NC(C)=O)ccc1O
inactive: [1] -5.1% | [2] -13.7% | [3] -17.4% | [4] 11.1% | [5] -4.95% | [6] 2.3%

CC(=O)/C(C=Nc1c(C)n(C)n(C)c1=O)=C(/O)c1ccccc1
inactive: [1] 0.15% | [2] 4.05% | [3] -10.4% | [4] 7.55% | [5] -19.6% | [6] 16%

NCCCCCCCCCCC(=O)O
inactive: [1] -7.25% | [2] -7.6% | [3] -10.7% | [4] -11.2% | [5] -5.9% | [6] -2.8%

COc1cc(NCc2c(O)ccc3ccccc23)c2ncccc2c1
inactive: [1] 46.1% | [2] 28.1% | [3] 13.1% | [4] -11.2% | [5] 7.75% | [6] 62.8%

O=C(O)CC(NC(=O)/C(=C/c1ccccc1)NC(=O)c1ccccc1)C(=O)O (stereo unspecified)
inactive: [1] -2.45% | [2] 0.65% | [3] 2.95% | [4] 6.85% | [5] 25.1% | [6] -22.1%

Cc1ccc(N=Nc2ccc(C)cc2NC(=O)c2ccc(Cl)c(Cl)c2)cc1
inactive: [1] -9.6% | [2] -11.2% | [3] -12% | [4] -13.1% | [5] 7.8% | [6] -20.4%

COC1=CC(=C(\C#N)c2ccc(Cl)cc2)/C=CC/1=N/O
inactive: [1] 20.1% | [2] 11.6% | [3] 3.85% | [4] -7.25% | [5] 5.75% | [6] 21.9%

C1CC(CCC2CCNCC2)CCN1
inactive: [1] 1.6% | [2] 1.15% | [3] 4.15% | [4] -13.4% | [5] 11.7% | [6] 1.55%

CC1([C@H]2CC[C@H]3[C@@H]4CC[C@H]5OC(=O)CC[C@]5(C)[C@H]4CC[C@]23C)SCCS1
inactive: [1] 20.7% | [2] -19% | [3] 12.5% | [4] 8.6% | [5] 8.55% | [6] 14.8%

O=C1CSC(c2ccc(Br)cc2)N1c1nncs1 (stereo unspecified)
inactive: [1] -2.75% | [2] 19.6% | [3] 18.2% | [4] -9.95% | [5] 6.6% | [6] 23.3%

COC(=N)Cc1cc(OC)cc(OC)c1
inactive: [1] -2.45% | [2] 6.4% | [3] 7.45% | [4] -12.7% | [5] 21.2% | [6] -6.6%

O=C(O)c1cnc2cccc([N+](=O)[O-])c2c1
inactive: [1] 2.5% | [2] 10.7% | [3] 0.2% | [4] -50.5% | [5] -22.2% | [6] 11.4%

COC(=O)C1CC(=O)CCC1c1ccccc1 (stereo unspecified)
inactive: [1] 1.5% | [2] -7.25% | [3] -16.1% | [4] -6.45% | [5] -7.55% | [6] -16.6%
